According to PubChem BioAssay (Tox21):
Records with an inconclusive call do not appear. The source made the active and inactive calls. Unless noted, calls follow the shape of the dose curve; as a rule, active = well fitted curve in the direction sought with a large enough effect in the repeat runs; inconclusive = weak or mixed curves; inactive = no such curve, though single readings can be large; an effect the other way counts as inactive or inconclusive.

Tests used:
[1] = qHTS assay to identify aromatase inhibitors - cell viability counter screen (AID 743084);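 also: cells stimulated with testosterone during compound exposure; nearly all actives have a fitted effect of over 55% in size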
[2] = qHTS assay to identify small molecule that activate the aryl hydrocarbon receptor (AhR) signaling pathway - cell viability counter screen (AID 743086);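 also: HepG2 liver cells carrying the AhR DRE luciferase reporter; series mostly up to about 70 µM; nearly all actives have a fitted effect of over 45% in size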
In short: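 HepG2-AhR-luc (HG2L7.5c1) cells, 4000/well, were preincubated 5 h at 37C, exposed to compound in qHTS format for 24 hr at 37C, then given CellTiter-Fluor for 30 min; viability was read as fluorescence in the reporter wells.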

[3] = qHTS assay to identify small molecule antagonists of the peroxisome proliferator-activated receptor gamma (PPARg) signaling pathway - cell viability counter screen (AID 743194); also: nearly all actives have a fitted effect of over 55% in size
In short: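 PPARg-UAS-bla HEK293H cells were plated, rested 5 h at 37 C, then treated with compounds plus rosiglitazone (50 nM final) for 17 h at 37 C; viability was then read by CellTiter-Glo luminescence after 30 min at room temperature.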

[4] = qHTS assay for small molecule agonists of the antioxidant response element (ARE) signaling pathway (AID 743202; active = well fitted activation curve with a large enough effect in the signal ratio in the repeat runs, not every such curve was filed as active; the % refers to the signal ratio)
In short: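 Compounds delivered in DMSO to ARE-bla HepG2 cells (2,000 cells/well, pre-incubated 5 h) and left 16 h at 37 C. LiveBLAzer B/G FRET substrate then added for 2 h at RT before fluorescence reading.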

[5] = qHTS assay for small molecule agonists of the antioxidant response element (ARE) signaling pathway - cell viability counter screen (AID 743203; calls by dose curve; also: nearly all actives have a fitted effect of over 55% in size)
In short: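 Seeded at 2,000 cells/well, ARE-bla HepG2 cells were incubated 5 hrs before compound addition. After 16 hrs of treatment at 37C with 5% CO2, CellTiter-Glo reagent was added and luminescence read 30 min later.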

[6] = qHTS assay for small molecule activators of the heat shock response signaling pathway - cell viability counter screen (AID 743209); also: nearly all actives have a fitted effect of over 50% in size
In short: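 First, HSE-bla HeLa cells were seeded at 1500 cells/well and kept overnight at 37 C. Next, compounds were pinned in and incubated 5 h. After the FRET substrate step, CellTiter-Glo was added and luminescence read 30 min later.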

[7] = qHTS assay for small molecule activators of the heat shock response signaling pathway (AID 743210; active = well fitted activation curve with a large enough effect in the signal ratio in the repeat runs, with a control signal flat, not every such curve was filed as active; the % refers to the signal ratio;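 also: HeLa cells with beta-lactamase reporter driven by heat shock elements; series mostly up to about 63 µM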)
In short: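 Reporter gene assay: HeLa cells stably bearing an HSE-bla construct, compound treatment 5 h at 37 C, LiveBLAzer substrate 2.5 h at RT, fluorescence intensity.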

[8] = qHTS assay to identify small molecule agonists of the peroxisome proliferator-activated receptor delta (PPARd) signaling pathway - cell viability counter screen (AID 743211); also: nearly all actives have a fitted effect of over 55% in size
In short: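 Viability was measured as CellTiter-Glo luminescence (30 min, room temperature) in the same wells as the beta-lactamase readout. GeneBLAzer PPARd UAS-bla HEK293H cells received compound after 5 h plating and were incubated 17 h at 37 C.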

[9] = qHTS assay to identify small molecule antagonists of the peroxisome proliferator-activated receptor delta (PPARd) signaling pathway - cell viability counter screen (AID 743213); also: nearly all actives have a fitted effect of over 50% in size
In short: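 Agonist-stimulated (L165041, 300 nM final) HEK293H PPARd UAS-bla cells are exposed to compounds for 17 h at 37 C, and ATP-based luminescence (CellTiter-Glo) from the same wells reports cytotoxicity.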

[10] = target: Bile acid receptor (Homo sapiens) (UniProt Q96RI1); assay: qHTS assay to identify small molecule antagonists of the farnesoid-X-receptor (FXR) signaling pathway (AID 743217; active = well fitted inhibition curve with a large enough effect in the signal ratio in the repeat runs, not every such curve was filed as active; the % refers to the signal ratio)
Chain of Bile acid receptor (Homo sapiens) (Q96RI1 whole entry, looked up): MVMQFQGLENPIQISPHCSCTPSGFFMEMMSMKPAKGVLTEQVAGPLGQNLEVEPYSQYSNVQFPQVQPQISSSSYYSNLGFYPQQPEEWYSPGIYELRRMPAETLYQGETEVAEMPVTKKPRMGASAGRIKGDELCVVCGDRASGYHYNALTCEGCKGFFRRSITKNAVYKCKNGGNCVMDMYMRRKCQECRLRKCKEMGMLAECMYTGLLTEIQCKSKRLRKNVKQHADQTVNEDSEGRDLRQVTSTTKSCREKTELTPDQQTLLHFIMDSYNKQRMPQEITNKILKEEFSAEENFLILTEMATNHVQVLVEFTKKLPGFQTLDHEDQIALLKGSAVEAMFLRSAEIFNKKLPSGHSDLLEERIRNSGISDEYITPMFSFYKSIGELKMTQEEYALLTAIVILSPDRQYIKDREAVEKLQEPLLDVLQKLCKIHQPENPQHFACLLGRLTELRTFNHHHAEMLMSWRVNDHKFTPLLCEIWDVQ
In short: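 Antagonist mode against 50 uM (final) chenodeoxycholic acid stimulation in FXR-bla HEK 293T cells, 16 h at 37 °C. Inhibition detected as reduced beta-lactamase activity via LiveBLAzer B/G FRET fluorescence after 2 h at room temperature.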

[11] = qHTS assay to identify small molecule agonists of the farnesoid-X-receptor (FXR) signaling pathway - cell viability counter screen (AID 743218); also: nearly all actives have a fitted effect of over 45% in size
In short: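 Cytotoxicity counter-screen run in parallel, same wells: FXR-UAS-bla HEK 293T cells dosed 16 h at 37 C, viability read by CellTiter-Glo luminescence after 30 min at room temperature.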

[12] = target: Bile acid receptor (Homo sapiens) (UniProt Q96RI1); assay: qHTS assay to identify small molecule agonists of the farnesoid-X-receptor (FXR) signaling pathway (AID 743220; active = well fitted activation curve with a large enough effect in the signal ratio in the repeat runs, not every such curve was filed as active; the % refers to the signal ratio)
In short: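 Beta-lactamase reporter under UAS control in GeneBLAzer FXR HEK 293T cells (5000/well) measured with LiveBLAzer FRET substrate after 2 h at room temperature. Compound exposure lasted 16 h at 37C.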

[13] = qHTS assay to identify small molecule antagonists of the farnesoid-X-receptor (FXR) signaling pathway - cell viability counter screen (AID 743221; active = well fitted cell-killing curve with a large enough effect in the repeat runs, not every such curve was filed as active; also: nearly all actives have a fitted effect of over 50% in size)
In short: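 Cytotoxicity counter screen run in the FXR-bla reporter wells: HEK 293T cells exposed to compound with 50 uM (final) chenodeoxycholic acid for 16 h, 37 C, then viability measured by CellTiter-Glo luminescence after 30 min, room temperature.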

[14] = target: Vitamin D3 receptor (Homo sapiens) (UniProt P11473); assay: qHTS assay to identify small molecule agonists of the vitamin D receptor (VDR) signaling pathway (AID 743222; calls by dose curve)
Chain of Vitamin D3 receptor (Homo sapiens) (P11473 whole entry, looked up): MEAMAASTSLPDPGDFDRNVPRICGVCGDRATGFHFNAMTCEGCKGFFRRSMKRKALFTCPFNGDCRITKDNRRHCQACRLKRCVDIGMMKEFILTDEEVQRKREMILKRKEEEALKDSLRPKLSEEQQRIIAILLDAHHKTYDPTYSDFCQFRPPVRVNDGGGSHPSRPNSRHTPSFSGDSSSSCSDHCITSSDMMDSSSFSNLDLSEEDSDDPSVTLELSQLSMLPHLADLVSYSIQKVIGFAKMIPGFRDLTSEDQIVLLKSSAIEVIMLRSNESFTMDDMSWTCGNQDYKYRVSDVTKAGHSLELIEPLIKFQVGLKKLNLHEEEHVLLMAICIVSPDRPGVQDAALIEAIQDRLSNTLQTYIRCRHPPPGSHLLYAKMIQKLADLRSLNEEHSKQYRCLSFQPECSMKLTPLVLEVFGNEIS
In short: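 Quantitative HTS agonist-mode screen: compounds in DMSO were pin-transferred onto VDR-bla cells and incubated 16 h at 37C, 5% CO2. Reporter activity was detected with LiveBLAzer B/G FRET substrate after 2 h at room temperature.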

[15] = target: Peroxisome proliferator-activated receptor gamma (Homo sapiens) (UniProt P37231); assay: qHTS assay to identify small molecule antagonists of the peroxisome proliferator-activated receptor gamma (PPARg) signaling pathway (AID 743191; calls by dose curve; also: series mostly up to about 63 µM; nearly all actives have a fitted effect of over 30% in size)
Chain of Peroxisome proliferator-activated receptor gamma (Homo sapiens) (P37231 whole entry, looked up): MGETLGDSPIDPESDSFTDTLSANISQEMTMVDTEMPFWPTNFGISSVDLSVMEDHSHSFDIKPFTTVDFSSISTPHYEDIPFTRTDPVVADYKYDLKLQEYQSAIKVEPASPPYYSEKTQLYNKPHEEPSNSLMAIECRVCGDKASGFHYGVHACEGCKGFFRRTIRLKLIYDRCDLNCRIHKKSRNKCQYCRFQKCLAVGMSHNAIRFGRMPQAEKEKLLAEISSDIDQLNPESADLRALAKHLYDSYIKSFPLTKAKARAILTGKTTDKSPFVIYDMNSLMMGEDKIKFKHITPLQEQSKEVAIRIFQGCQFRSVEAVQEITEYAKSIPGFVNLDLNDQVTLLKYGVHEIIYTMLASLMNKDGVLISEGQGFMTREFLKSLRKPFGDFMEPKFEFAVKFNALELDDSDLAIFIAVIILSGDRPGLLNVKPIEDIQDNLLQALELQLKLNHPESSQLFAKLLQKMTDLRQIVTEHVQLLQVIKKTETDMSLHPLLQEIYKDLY
In short: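 GeneBLAzer PPARg UAS-bla HEK293H cells carrying a UAS-driven beta-lactamase reporter were plated at 3000 cells/well, preincubated 5 h at 37C, then given compound for 17 h at 37C; LiveBLAzer B/G FRET substrate was read after 1 h at room temperature.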

[16] = target: Vitamin D3 receptor (Homo sapiens) (UniProt P11473); assay: qHTS assay to identify small molecule antagonists of the vitamin D receptor (VDR) signaling pathway (AID 743223; active = well fitted inhibition curve with a large enough effect in the signal ratio in the repeat runs, not every such curve was filed as active; the % refers to the signal ratio)
In short: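 Antagonist mode: compound added to VDR-bla cells alongside agonist 1alpha,25-dihydroxyvitamin D3 (3 nM final), incubation 16 h at 37C. Read-out is LiveBLAzer FRET fluorescence, 2 h at room temperature.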

[17] = target: Peroxisome proliferator-activated receptor gamma (Homo sapiens) (UniProt P37231); assay: qHTS assay to identify small molecule agonists of the peroxisome proliferator-activated receptor gamma (PPARg) signaling pathway (AID 743094; active = well fitted activation curve with a large enough effect in the signal ratio in the repeat runs, not every such curve was filed as active; the % refers to the signal ratio)
In short: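 Quantitative HTS agonist mode: stable HEK293H line with UAS-beta-lactamase reporter under PPARg control, 17 h compound exposure at 37C, fluorescence after 1 h FRET substrate loading at room temperature.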

[18] = target: Peroxisome proliferator-activated receptor delta (Homo sapiens) (UniProt Q03181); assay: qHTS assay to identify small molecule antagonists of the peroxisome proliferator-activated receptor delta (PPARd) signaling pathway (AID 743215; active = well fitted inhibition curve with a large enough effect in the signal ratio in the repeat runs, not every such curve was filed as active; the % refers to the signal ratio; also: series mostly up to about 62 µM)
Chain of Peroxisome proliferator-activated receptor delta (Homo sapiens) (Q03181 whole entry, looked up): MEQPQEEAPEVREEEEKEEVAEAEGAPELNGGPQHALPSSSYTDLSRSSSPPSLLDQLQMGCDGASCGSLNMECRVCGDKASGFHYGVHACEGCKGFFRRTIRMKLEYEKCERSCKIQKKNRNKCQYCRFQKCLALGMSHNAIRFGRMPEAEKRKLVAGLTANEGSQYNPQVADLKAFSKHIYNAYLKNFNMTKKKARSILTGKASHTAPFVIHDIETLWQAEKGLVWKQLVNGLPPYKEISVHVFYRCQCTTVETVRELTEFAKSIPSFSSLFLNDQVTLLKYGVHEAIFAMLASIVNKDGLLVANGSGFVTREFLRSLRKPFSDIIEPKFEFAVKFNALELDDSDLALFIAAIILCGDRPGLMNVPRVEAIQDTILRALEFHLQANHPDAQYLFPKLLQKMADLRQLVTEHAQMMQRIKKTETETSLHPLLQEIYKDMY
In short: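 Inhibition of L165041-driven (300 nM final) PPARd signaling is scored in HEK293H UAS-bla cells. Exposure lasts 17 h at 37 C; beta-lactamase activity is then read by FRET substrate fluorescence after 2 h at room temperature.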

[19] = target: Aryl hydrocarbon receptor (Homo sapiens) (UniProt P35869); assay: qHTS assay to identify small molecule that activate the aryl hydrocarbon receptor (AhR) signaling pathway (AID 743085);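 also: HG2L7.5c1 human HepG2 liver cells with stably integrated DRE-driven firefly reporter; series mostly up to about 70 µM; nearly all actives have a fitted effect of over 15% in size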
Chain of Aryl hydrocarbon receptor (Homo sapiens) (P35869 whole entry, looked up): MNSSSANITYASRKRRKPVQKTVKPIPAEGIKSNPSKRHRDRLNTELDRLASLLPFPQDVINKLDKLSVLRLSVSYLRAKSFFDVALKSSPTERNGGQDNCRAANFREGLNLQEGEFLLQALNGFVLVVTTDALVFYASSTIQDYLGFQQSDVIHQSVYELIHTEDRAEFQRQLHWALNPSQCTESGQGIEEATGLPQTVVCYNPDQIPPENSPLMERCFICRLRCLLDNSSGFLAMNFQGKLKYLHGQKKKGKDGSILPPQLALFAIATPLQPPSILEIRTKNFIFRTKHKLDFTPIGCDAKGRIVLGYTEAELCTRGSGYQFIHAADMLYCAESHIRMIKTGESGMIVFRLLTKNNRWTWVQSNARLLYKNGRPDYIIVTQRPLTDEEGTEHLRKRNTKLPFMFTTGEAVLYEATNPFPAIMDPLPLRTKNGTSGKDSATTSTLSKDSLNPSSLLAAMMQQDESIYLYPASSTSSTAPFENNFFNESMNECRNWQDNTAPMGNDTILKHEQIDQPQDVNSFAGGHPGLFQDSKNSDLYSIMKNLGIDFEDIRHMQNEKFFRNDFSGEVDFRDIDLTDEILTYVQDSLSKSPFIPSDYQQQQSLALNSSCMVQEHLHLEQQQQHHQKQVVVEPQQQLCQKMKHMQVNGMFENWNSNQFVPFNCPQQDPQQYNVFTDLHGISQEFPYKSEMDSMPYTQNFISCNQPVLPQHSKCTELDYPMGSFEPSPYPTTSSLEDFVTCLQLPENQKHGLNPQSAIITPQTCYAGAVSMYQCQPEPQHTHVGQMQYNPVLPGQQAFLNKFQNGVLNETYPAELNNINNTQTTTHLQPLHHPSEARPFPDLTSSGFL
In short: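 Luminescence (ONE-Glo) from a dioxin-responsive-element luciferase reporter in HG2L7.5c1 HepG2 cells after 24 hr compound exposure at 37C; viability measured by CellTiter-Fluor fluorescence beforehand.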

[20] = target: Peroxisome proliferator-activated receptor delta (Homo sapiens) (UniProt Q03181); assay: qHTS assay to identify small molecule agonists of the peroxisome proliferator-activated receptor delta (PPARd) signaling pathway (AID 743212; calls by dose curve)
In short: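 A PPARd-bla HEK293H line with beta-lactamase under an Upstream Activator Sequence is treated with compounds at 37 C. Substrate loading for 2 h at room temperature precedes the fluorescence measurement.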

Measured: Potency

O=C(O)C(c1ccc(Cl)cc1)c1ccc(Cl)cc1
not listed: [15] | [16] | [17] | [18] | [19] | [20]
inactive: all other assays above

CCCCOc1cc(C(=O)OCCN(CC)CC)ccc1N
not listed: [4] | [6] | [10] | [11] | [17] | [18] | [19] | [20]
inactive: all other assays above

O=[N+]([O-])c1cccc(Cl)c1Cl
not listed: [1] | [3] | [16] | [19] | [20]
inactive: all other assays above

CCCCOC(=O)c1ccccc1C(=O)OCC(CC)CCCC (configuration not stated)
not listed: [1] | [10] | [11] | [16]
inactive: all other assays above

CC(=O)c1ccc2c(c1)[C@H](NC(=O)c1ccc(F)cc1)[C@@H](O)C(C)(C)O2
not listed: [1] | [4] | [10] | [12] | [15] | [16]
inactive: all other assays above

O=S1(=O)c2cccc3cccc(c23)N1CCCN1CCN(c2ccc(F)cc2)CC1
not listed: [1] | [4] | [7] | [8] | [10] | [18] | [19] | [20]
inactive: all other assays above

O=C(O)c1cn(C2CC2)c2cc(Cl)c(F)cc2c1=O
inactive: [3] | [4] | [5] | [6] | [7] | [8] | [9] | [18] | [13] | [14] | [16]

CCOc1ccc(NC(=O)CC(C)=O)cc1
not listed: [10] | [12] | [15] | [16] | [17] | [18] | [19]
inactive: all other assays above
